PubChem BioAssay
Unmarked numbers belong to inactive results. The rule behind the calls is not given here.

Target: Pantothenate synthetase (Mycobacterium tuberculosis (strain ATCC 25618 / H37Rv)) (UniProt P9WIL5)
Assay: Coupled enzyme confirmation of inhibitors against recombinant Mtb PanC (AID 375);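 note: 0% = full reaction with vehicle and 100% = no enzyme background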
Conditions: coupled enzyme assay; at 10 µM, stronger effect = higher value

Chain of Pantothenate synthetase (Mycobacterium tuberculosis (strain ATCC 25618 / H37Rv)) (P9WIL5 whole entry, looked up): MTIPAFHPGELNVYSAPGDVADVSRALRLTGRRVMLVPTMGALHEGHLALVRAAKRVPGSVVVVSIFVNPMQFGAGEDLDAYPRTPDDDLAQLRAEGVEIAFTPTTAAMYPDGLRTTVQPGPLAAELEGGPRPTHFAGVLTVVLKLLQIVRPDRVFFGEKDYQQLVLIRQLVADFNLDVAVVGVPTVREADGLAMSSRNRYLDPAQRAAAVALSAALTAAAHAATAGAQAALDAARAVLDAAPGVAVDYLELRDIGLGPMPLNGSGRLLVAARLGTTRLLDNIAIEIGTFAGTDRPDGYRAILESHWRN

Row | SMILES | inhibition [%]
1 | Cc1cc2ncc(-c3ccc(Cl)cc3)c(N)n2n1 | 0
2 | O=C(NCC1COc2ccccc2O1)c1ccc(NC(=O)c2ccco2)cc1 (centres undefined) | 0
3 | CSc1cccc(NC(=O)C2CCN(S(C)(=O)=O)CC2)c1 | 0
4 | CCOc1ccc(S(=O)(=O)N2CCN(c3ccc(C)cc3C)CC2)cc1 | 0
